Results on 27 compounds are retold here after PubChem BioAssay (NCI).

What all share (test): NCI-60 one-dose screen, 48 h (100 = growth as untreated, 0 = no growth, -100 = all killed)
Common to all, as to conditions: 10 µM unless noted

Assay [1] concerns SR leukemia.
Assay [2] has as its system RPMI-8226 leukemia.
The subject of assay [3] is OVCAR-8 ovarian.
The subject of assay [4] is OVCAR-5 ovarian.
Assay [5] relates to OVCAR-4 ovarian.
The test system of assay [6] is SK-OV-3 ovarian.
The test system of assay [7] is IGROV1 ovarian.
Assay [8] has as its system OVCAR-3 ovarian.
Assay [9] deals with HS 578T breast.
For assay [10], the system named is NCI/ADR-RES ovarian.

The panel holds about 83,000 compounds, 20% with a hit somewhere; the sample as a whole holds those more often.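 Step 1: grow cells in 96-well plates. Step 2: add test compound at a single concentration. Step 3: incubate 48 h. Step 4: record percent growth.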 Unmarked numbers belong to inactive results. Active and inactive are the calls of the source. The calls were made as follows: active = growth percent below 10; inactive = the rest.

Regarding `O=C(CCl)NNc1nccc(Nc2ccc(S(=O)(=O)Nc3ccncc3)cc2)n1`, the growth was 37.1% in [1]; 31.3% in assay [2]; 60.4% in assay [3]; 67.7% in assay [4]; 36.8% in assay [5]; 90.5% in assay [6]. The growth in assay [7] was 18.8%; in assay [8], 24.2%; in assay [9], 49.2%; in assay [10], 51%.

With `CCN1C(=O)N(CC)C2C1NC(=S)N2/N=C/c1ccc(OC)cc1` (stereo not given), the growth in assay [1] was 24.1%; in assay [2], 85.4%; in assay [3] it was 70.4%; in [4], 82.7%; in assay [5] it was 81%; in assay [6], 57%. For the same compound, the growth is 44.9% in assay [7], 17.1% in [8], 47.5% in assay [9] and 57.4% in assay [10].

Turning to `O=C(O)c1ccc(-c2ccc(/C=N/Nc3nc(Nc4ccccc4)nc(N4CCCCC4)n3)o2)cc1`, the growth in assay [1] was 65.5%; in [2] it was 43.7%; in assay [3] it was 48.7%; in [4], 94.9%; in [5], 77.1%; in assay [6], 92%. The growth in assay [7] is 45.2%; in assay [8] it was 64.8%; in assay [9], 40.7%; in [10] it was 57.7%.

Take `CC1(C)C(N)=Nc2cc(OCCCN3Cc4ccccc4C3)c(OCC3CC3)cc21`: the growth is 32.4% in [1]; 44.3% in assay [2]; 76.8% in assay [3]; 83.2% in assay [4]; 91.4% in assay [5]; 75% in [6]. Further, the growth in assay [7] is 80.2%; in [8], 80.6%; in assay [9], 71.7%; in assay [10] it was 92.9%.

For `CC/C(Cc1ccccc1)=C(\c1ccc(OCCCN(C)C)cc1)c1ccc(OC(=O)NCc2ccccc2)cc1`, the growth in assay [1] was -22% (active); in assay [2] it was 60.4%; in assay [3], 76.1%; in assay [4] it was 90.6%; in [5], 75.7%; in assay [6], 91.2%. For the same compound, the growth was 59% in assay [7], 87.8% in assay [8], 73.4% in assay [9] and 81.4% in assay [10].

As to `COc1ccc(CCN(CC(=O)N(CC(N)=O)C2CCC[C@@H]2OCc2ccccc2)C(=O)CN(C(=O)CN(CCc2ccc(Cl)cc2)C(=O)CN(C(=O)CN(C)Cc2ccccc2F)[C@H](C)C2CCCCC2)[C@H](C)C2CCCCC2)cc1OC` (stereo not given in full), the growth in assay [1] was -37.1% (active); in assay [2], -0.194% (active); in assay [3] it was 32.2%; in [4], 49.2%; in assay [5], 48.9%; in [6], 38.4%. Besides, the growth was 43.4% in [7], 32.5% in assay [8], 64.3% in [9] and 79.2% in [10].

As to `Cc1ccc(-c2csc(NC(=O)c3ccccc3CN3C(=O)c4ccccc4C3=O)n2)cc1`, the growth is 103% in assay [1]; 94.8% in assay [2]; 93.5% in assay [3]; 90.8% in assay [4]; 111% in assay [5]; 97.5% in assay [6]. Moreover, the growth in [7] is 96.5%; in [8] it was 103%; in assay [9] it was 98.8%; in [10], 82.3%.

Consider `CC1CCN(C(=O)CCCl)c2ccccc21` (stereo not given), for which the growth in [1] is 113%; in [2], 114%; in assay [3] it was 96.6%; in assay [4], 129%; in assay [5] it was 103%; in [6] it was 112%. The growth in [7] is 96.9%; in [8], 115%; in assay [9] it was 87.5%; in assay [10] it was 98%.

`c1ccc(CCNc2c3ccccc3nc3ccccc23)cc1`: the growth in [1] was 20.9%; in assay [2], 19.5%; in assay [3], 38.3%; in assay [4], 53.4%; in assay [5] it was 35%; in [6], 62.6%. Also, the growth is 28% in assay [7], 71% in assay [8], 73.3% in assay [9] and 33.5% in assay [10].

In the case of `Clc1ccc(-c2cc(-c3ccccc3)nc(NCCNc3ccnc4cc(Cl)ccc34)n2)cc1`, the growth was 29.2% in [1]; -25.3% (active) in assay [2]; -55.9% (active) in assay [3]; 48.9% in [4]; -69.4% (active) in [5]; 100% in [6]. The growth in assay [7] is -61.3% (active); in assay [8], -90.6% (active); in assay [9], -17.5% (active); in [10], -63.4% (active).

For `CCOC(=O)/C=C1\S/C(=N\Nc2cc(=O)[nH]c3ccccc23)N(c2ccccc2)C1=O`, the growth is 96.6% in assay [1]; 112% in [2]; 100% in assay [3]; 101% in assay [4]; 84.3% in [5]; 101% in assay [6]. Further, the growth was 105% in [7], 104% in [8], 101% in assay [9] and 101% in assay [10].

Regarding `Nc1[nH]c(=S)nc2oc(-c3ccccc3)c(-c3ccccc3)c12`, the growth is 93.8% in assay [1]; 99.8% in assay [2]; 101% in assay [3]; 98.2% in [4]; 97.2% in [5]; 103% in assay [6]. The growth was 100% in [7], 102% in [8], 91.1% in assay [9] and 98.9% in assay [10].

With `N#C/C(=C\C=C\c1ccc(-c2cc(Cl)ccc2Cl)o1)c1nc2ccccc2s1`, the growth in [1] was 92.7%; in assay [2], 96.5%; in [3], 96.4%; in assay [4], 102%; in assay [5], 98.9%; in [6] it was 76.8%. The growth in assay [7] was 70.6%; in [8], 105%; in assay [9] it was 100%; in assay [10], 100%.

Take `N#Cc1ccc(O)c(C2=NCC(Cc3ccccc3)O2)c1` (stereo not given): the growth was 60.8% in [1]; 55.3% in [2]; 37% in assay [3]; 79.7% in [4]; 22.3% in [5]; 50.9% in assay [6]. The growth in assay [7] was 43.2%; in assay [8], 16.1%; in [9], 90.7%; in assay [10], 0.317% (active).

In the case of `O=S(=O)(NCCCNc1nccc(-c2c(-c3cccc(F)c3)nc3occn23)n1)c1ccc(F)cc1`, the growth in [1] was 53.8%; in assay [2] it was 37.3%; in assay [3], 30.1%; in [4] it was 89.9%; in [5], 37%; in assay [6] it was 54.5%. Also, the growth in assay [7] was 24.5%; in [8] it was 55.3%; in assay [9] it was 59%; in assay [10], 42.4%.

Turning to `C/C=C(/C)n1cnc2c(Nc3ccccn3)nc(Cl)nc21`, the growth in [1] was 105%; in assay [2], 98.2%; in [3], 100%; in [4], 98.4%; in [5], 105%; in [6] it was 111%. The growth in [7] is 103%; in [8] it was 111%; in assay [9], 97.8%; in assay [10] it was 108%.

Take `CCO/C=N/C1=C(C#N)C(c2ccc(F)cc2)c2sc3c(F)cccc3c2O1` (stereo not given): the growth is 31.8% in assay [1]; 41.9% in [2]; 51.5% in assay [3]; 83.4% in assay [4]; 67.8% in assay [5]; 46.9% in assay [6]. In addition, the growth in [7] is 50.3%; in assay [8] it was 8.43% (active); in assay [9] it was 24.4%; in assay [10], 25.6%.

`COc1ccc(Nc2ncccc2/C=C/C(=O)c2cc(OC)c(OC)c(OC)c2)cc1`: the growth is -22.4% (active) in assay [1]; -25.3% (active) in [2]; -33.8% (active) in [3]; -15.4% (active) in assay [4]; 29% in assay [5]; 64.6% in [6]. Moreover, the growth in assay [7] was -2.98% (active); in assay [8], -88.2% (active); in [9], 37.8%; in [10], 14%.

On to `O=C1C(Nc2ccccn2)=C(I)C(=O)c2ncccc21`, for which the growth in assay [1] is 2% (active); in [2] it was -15.5% (active); in assay [3], -15.3% (active); in assay [4], -55.3% (active); in [5], -53.3% (active); in assay [6], -44.9% (active). For the same compound, the growth in [7] is -67.5% (active); in [8], -48.4% (active); in assay [9], -10.1% (active); in [10], -7.85% (active).

Turning to `Cc1c(Cl)cccc1C(=O)Nc1nc2c(s1)CN(C(=O)c1ccc(C(F)(F)F)cc1)CC2`, the growth is 21.3% in assay [1]; 10.6% in [2]; 10.1% in [3]; 57.5% in assay [4]; 38.5% in assay [5]; 36.4% in assay [6]. Further, the growth in assay [7] was 17.9%; in [8], 0.113% (active); in assay [9], 26.8%; in assay [10] it was 5.22% (active).

In the case of `C=C(C)[C@@H]1CC[C@]2(C(=O)N3CCN(C)CC3)CC[C@]3(C)[C@H](CC[C@@H]4[C@@]5(C)CC[C@H](OC(=O)c6ccccc6C(=O)O)C(C)(C)[C@@H]5CC[C@]43C)[C@@H]12`, the growth in assay [1] is 90.5%; in [2] it was 96.7%; in [3], 104%; in assay [4], 104%; in [5] it was 99.2%; in assay [6] it was 104%. Further, the growth is 97.9% in assay [7], 110% in assay [8], 94.7% in assay [9] and 104% in assay [10].

In the case of `Cc1ccc(C(=O)c2ccc(CC(=O)N=Nc3c(O)[nH]c4ccc(Br)cc34)n2C)cc1`, the growth is 101% in assay [1]; 92.7% in assay [2]; 94.9% in assay [3]; 91.7% in assay [4]; 97.6% in assay [5]; 91.3% in assay [6]. Besides, the growth is 77.5% in assay [7], 105% in [8], 99.6% in assay [9] and 87.7% in assay [10].

Consider `COc1ccc(/C(C)=C(/c2ccc(OCCCN(C)C)cc2)c2ccc(OC(=O)c3ccccc3)cc2)cc1`, for which the growth is 9.15% (active) in assay [1]; 62.6% in [2]; 91.6% in [3]; 88.1% in [4]; 99.8% in assay [5]; 90.8% in assay [6]. Further, the growth was 93.6% in assay [7], 69.5% in [8], 55.4% in [9] and 86.4% in assay [10].

As to `COc1ccc2c(c1)/C(=N/c1n[nH]c(=S)s1)C(=O)N2`, the growth was 69.9% in assay [1]; 54.1% in [2]; 92.8% in [3]; 102% in [4]; 97.7% in assay [5]; 148% in [6]. The growth in assay [7] was 75.3%; in assay [8], 96.2%; in assay [9] it was 91.7%; in assay [10], 94%.

Take `NC(=O)c1c(NC(=O)c2cccs2)sc2c1CCC(=O)C2`: the growth in assay [1] was 5.54% (active); in [2], -13.6% (active); in assay [3] it was 21.2%; in assay [4], 22.2%; in assay [5], -6.38% (active); in [6], 87.1%. Moreover, the growth was 29.7% in [7], 13% in assay [8], 35.1% in assay [9] and 59.4% in [10].

As to `C=C(C)[C@@H]1CC[C@]2(C(N)=O)CC[C@]3(C)[C@H](CC[C@@H]4[C@@]5(C)CC[C@H](OCCC#N)C(C)(C)[C@@H]5CC[C@]43C)[C@@H]12`, the growth was 72.7% in assay [1]; 73.2% in assay [2]; 86.9% in assay [3]; 76.3% in assay [4]; 93.2% in [5]; 79.5% in assay [6]. In addition, the growth in assay [7] was 90%; in [8], 110%; in assay [9], 88.3%; in [10] it was 89%.

For `C/C(=N\O)c1ccc(NC(=O)CSc2nnc(-c3cc(-c4ccc(S(N)(=O)=O)cc4)nc4ccccc34)n2-c2ccccc2)cc1`, the growth in [1] was 24.2%; in assay [2] it was 34.4%; in assay [3] it was 59.4%; in [4], 96.6%; in assay [5], 91.6%; in [6], 108%. Also, the growth is 63% in [7], 78% in assay [8], 61.7% in assay [9] and 98.9% in assay [10].
